Screening data (PubChem)
This is a sample that favours compounds with a hit; in the whole collection about 0.78% have one here.
PriA SSB inh – blocks PriA binding to SSB C-terminal tail; AID 1272365; inhibition, % at 33 µM; AlphaScreen SSBct-PriA binding, biotinylated peptide; 0.6% of 430,000 active; in the data active means inhibition mostly above about 37%, no sharp cut-off; inactive means mostly below about 20%;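 further: plate controls were negative control peptide for no effect and reference peptide for full effect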
BJeLR viability – BJeLR cell viability loss; 0.17% of 300,000 active; inhibition, % (test concentration not listed); AID 1554; BJeLR (HRASV12) viability, CellTiter-Glo ATP luminescence, 48 h; in the data active means inhibition above about 50%
SARS 3CLpro inh – SARS-CoV 3CLpro protease inhibition; P0C6X7; recombinant SARS-CoV 3CLpro, quenched FRET peptide cleavage; inhibition, % at 6 µM; 0.14% of 290,000 active; AID 1706; in the data active means inhibition above about 12%
An asterisk follows results filed as active; i = inactive; . = no result given; + = active, no number.

SMILES	PriA SSB inh	BJeLR viability	SARS 3CLpro inh
COc1cc(N)c2ncccc2c1	47*	.	.
O=[N+]([O-])c1ccc2c(c1Nc1ccccc1)=NC1(CCCCC1)N=2	-17	-9	-4
Cc1cc2ncc3c(n2n1)CCN(C(=O)CSC1CCCC1)C3	-5	.	.
S=C(NN=C(c1ccccc1)c1ccccn1)N(Cc1ccccn1)Cc1ccccn1	74*	.	.
CC(=O)Nc1ccc(NS(=O)(=O)CCOc2ccc(F)cc2)cc1	-3	.	.
Cc1csc(NC(=O)c2cccn2C)n1	8	17	2
CC(C)c1ccc(N(C(=O)c2ccco2)C(C(=O)NC2CCCC2)c2ccncc2)cc1 (stereo unspecified)	-5	2	7
Cc1ccn(-c2ccc(Nc3ccc(NC(=O)c4c(F)cccc4Cl)cc3)nn2)n1	39*	.	.
Cc1cccc(Nc2nc(-c3cccs3)cs2)n1	6	-1	-2
CCOc1ccccc1NC(=O)Nc1ccc2c(c1)OCO2	2	-2	-1
C=C(C=O)C[C@@H]1C[C@H](O)C2OC3C[C@]4(C)OC5/C=C\CC6OC7C(C/C=C\CC6OC5CCCC4OC3CC2O1)OC1CC2OC3CC(=O)OC3C[C@@H](C)C[C@@]2(C)OC1C[C@@H]7C (stereo partly specified)	-11	.	.
O=C(Nc1nc(-c2ccccn2)cs1)c1n[nH]c2c1CCCCC2	62*	.	.
c1ccc(-c2sc3ccccc3c2-c2ccc(OCCN3CCOCC3)cc2)cc1	11	.	.
COc1cc(OC)cc(C(=O)NCCc2ccc3c(c2)CCCN3C)c1	59*	.	.
COc1ccc(-c2nc(C#N)c(N3CCOCC3)o2)cc1	54*	.	.
c1ccc2c(c1)c1ccccc1n2CCOCCN1CCCC1	7	.	.
CCCCCn1c(NS(=O)(=O)c2ccc3ccccc3c2)c(S(=O)(=O)c2ccc(C)cc2)c2nc3ccccc3nc21	62*	.	.
CCOC(=O)c1cnc(-n2nc(C)cc2C)[nH]c1=O	13	1	3
O=C(Nc1cccc(Cl)c1)N1CCN(c2ccc(-c3ccco3)nn2)CC1	9	.	.
CCNC(=S)N/N=C(\C)c1ccco1	.	13	6
COc1ccc(N=C(C)N(C)CCNS(=O)(=O)c2ccc(Cl)cc2)cc1Cl	-3	.	.
COc1ccccc1NC(=O)N(Cc1cnc2ccccn12)C1CC1	2	.	.
FCCCOc1ccc(-c2nccc(-c3ccccn3)n2)cc1	-5	0	0
Cc1ccc2cccc(NS(=O)(=O)c3ccccc3)c2n1	1	69*	3
COc1ccc(Cc2nc(-c3ccc(NC(=O)c4cccnc4)cc3)no2)cc1	-8	90*	2
SMILES	PriA SSB inh	BJeLR viability	SARS 3CLpro inh
O=C1C2C3C=CC(C3)C2C(=O)N1N=Cc1ccc(-c2ccccc2[N+](=O)[O-])o1 (stereo unspecified)	5	.	.
Oc1ccc(C=NNc2ccccn2)c(O)c1	95*	.	.
Cc1ccc2[nH]c3c(N4CCN(Cc5ccccc5)CC4)ncnc3c2c1	22	7	-4
O=C(NC(=O)c1ccccc1)Nc1ccc(SC(F)(F)F)cc1	-10	.	.
CO[C@@H](CNC(=O)C(=O)Nc1cccnc1)c1cccc(F)c1	-1	.	.
CCCN1CCCc2cc(CCNS(=O)(=O)CCc3ccc(OC)cc3)ccc21	60*	.	.
O=C(CSc1nc2c(sc3ncccc32)c(=O)n1Cc1ccccc1)Nc1cccc(Cl)c1	-5	.	.
COc1ccc(Br)c(C(=O)N2CC(S(=O)(=O)Cc3ccco3)C2)c1	-4	.	.
CCS(=O)(=O)c1ccc(CC(=O)N(CCn2cccn2)c2nc3c(Cl)cccc3s2)cc1	-7	.	.
CC(C)Cc1nc2sc3c(c2c(=O)n1N)CC(C(C)C)OC3 (stereo unspecified)	-3	18	1
O=C(NN=C1CCC(=NNC(=O)c2ccccn2)CC1)c1ccccn1	85*	.	1
Cc1cc(C)c(-c2csc(NC(=O)Cc3cccc4ccccc34)n2)c(C)c1	-16	.	.
O=C(O)c1ccc(S(=O)(=O)/N=C2\C=C(Nc3ccccc3F)C(=O)c3ccccc32)cc1	.	3	8
O=C(c1ccc(-n2cccc2)cc1)N1CCC(n2cc(-c3ccccc3)nn2)C1 (stereo unspecified)	18	.	.
CCc1ccc(CNC(=O)Cc2ccc(NC(=O)C3=C(C)OCCS3)cc2)cc1	0	53*	-2
N#Cc1nc(-c2ccccc2)oc1N1CCCCC1	3	1	-3
Nn1c(SCC(=O)Nc2ccc(F)cc2)nnc1-c1ccccn1	7	-3	0
O=C(c1ccccc1F)N1CCC(CNC(=O)N2CCNC2=O)CC1	-1	.	.
CCOc1ccc(C2=NNC(c3cccs3)=Nc3ccc(OC)cc32)cc1	27	-11	-1
CN1CCOc2ccc(NS(=O)(=O)c3ccc(Cl)s3)cc2C1=O	3	.	.
O=C(O)CC/C(=N\Nc1ccc([N+](=O)[O-])cc1S(=O)(=O)N1CCOCC1)c1cccs1	.	-2	4
CCCN1CCCc2cc(CCNC(=O)c3cc(OC)cc(OC)c3)ccc21	59	.	.
COc1cccc(N(C(=O)CCl)C(C(=O)NCCc2ccccc2)c2cccs2)c1 (stereo unspecified)	7	72*	1
COc1ccc(OC)c(-c2cc(C(=O)N(Cc3cccn3C)C3CC3)n(C)n2)c1	-9	.	.
CCN1CCN(C(=S)NC(=O)c2cccs2)CC1	-12	-3	-4
SMILES	PriA SSB inh	BJeLR viability	SARS 3CLpro inh
CCCCCn1c(NC(=O)c2ccco2)c(C(=O)OCC)c2nc3ccccc3nc21	7	-11	-1
NC(=NOC(=O)Cc1ccc([N+](=O)[O-])cc1)c1ccccn1	42*	.	.
O=C(CN(CCc1ccccc1)Cc1ccccc1)Oc1ccccc1P(=O)(O)O	92*	-1	5
Cc1cc2cc(CNC(=S)NC3CCCCC3)ccc2[nH]1	12	-4	0
CC1=C(C(=O)Nc2ccc(CC(=O)NCc3ccccc3C)cc2)SCCO1	-7	-14	-3
CCOc1ncccc1C(=O)Nc1ccc2c(c1)CCCN2S(=O)(=O)CC	38*	.	.
CC(=O)NS(=O)(=O)c1ccc(NC(=O)NC2CC(=O)N(c3ccc(Cl)cc3)C2)cc1 (stereo unspecified)	0	.	.
C=C(C=O)C[C@@H]1C[C@H](O)C2OC3C[C@]4(C)OC5/C=C\CC6OC7C(CC=CCC6OC5CCCC4OC3CC2O1)OC1CC2OC3CC(=O)OC3C[C@@H](C)C[C@@]2(C)OC1C[C@@H]7C (stereo partly specified)	.	95*	.
Cc1ccc(Nc2ccc(S(=O)(=O)N3CCOCC3)cc2[N+](=O)[O-])cc1C	69*	-3	-1
CCOC(=O)c1sc(NC(=O)c2cccc(Br)c2)nc1C	6	.	.
CCOc1ccccc1C(=O)NCCC(O)c1ccco1 (stereo unspecified)	0	.	.
Cc1nc2ccccc2[nH]c1=O	-12	-5	-5
O=C(/C=C/c1cccs1)Nc1nc(-c2ccccn2)cs1	66*	.	.
O=[N+]([O-])c1ccc(-[n+]2nc(-c3ccccc3)nn2-c2ccccc2)cc1	101*	8	1
CCS(=O)(=O)c1ccccc1C(=O)N1CCN(c2nc3c(OC)ccc(OC)c3s2)CC1	-9	.	.
COc1ccc(Br)cc1C1NC(=O)NC1=O (stereo unspecified)	47*	.	.
O=C(NCCn1ccnc1-c1ncccn1)c1ccc(Cl)s1	5	.	.
c1cc(N2CCOCC2)nnc1N1CCNCC1	-16	.	.
C/C(=N/NC(=S)NCc1ccco1)c1ccco1	43*	.	.
COc1ccc(C)c2sc(N(CCN3CCOCC3)C(=O)c3ccc(C)c(C)c3)nc12	31	.	.
CSC1CC2CCC(C1)N2C(=O)c1cc2cc(F)ccc2s1 (stereo unspecified)	-4	.	.
